Records with an inconclusive call do not appear. Active and inactive are the calls of the source. Calls follow the shape of the dose curve; as a rule, active = well fitted curve in the direction sought with a large enough effect in the repeat runs; inconclusive = weak or mixed curves; inactive = no such curve, though single readings can be large; an effect the other way counts as inactive or inconclusive.
Assays:
[1] = Human pregnane X receptor (PXR) small molecule agonists, qHTS cell viability counter screen (AID 1346977); also: nearly all actives have a fitted effect of over 50% in size
How it was run: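 PXR-Luc HepG2, 2,000 cells/well, 5% charcoal-stripped FBS; 5hr settle; cpd 24hr, 37C/5% CO2; CellTiter-Fluor at 23hr, read 1hr later (fluorescence).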

[2] = Caspase-3/7 induction in HepG2 cells by small molecules, qHTS assay (AID 1346978); also: nearly all actives have a fitted effect of over 15% in size
How it was run: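 Caspase-3/7 induction was measured by Caspase-Glo 3/7 luminescence (30 min, room temperature) after a 17 hr compound exposure of wild-type HepG2 cells seeded at 2,000 per well and pre-incubated 5 hr.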

[3] = Caspase-3/7 induction in CHO-K1 cells by small molecules, qHTS cell viability counter screen (AID 1346979); also: nearly all actives have a fitted effect of over 35% in size; also: potency is read from the fitted curve at half-maximal effect
How it was run: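 Cells (CHO-K1, wild type) are plated at 1,500 per well and incubated 5hr. Test compounds in DMSO are then pinned in, followed by 16hr at 37C and 5% CO2. Viability is read by CellTiter-Fluor fluorescence after 1hr.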

[4] = Caspase-3/7 induction in HepG2 cells by small molecules, qHTS cell viability counter screen (AID 1346981); also: nearly all actives have a fitted effect of over 30% in size; also: potency is read from the fitted curve at half-maximal effect; as to activity change, negative = cytotoxicity: series mostly up to about 92 µM
How it was run: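 Steps: seed 2,000 HepG2 cells per well; incubate 5 hr at 37 C; pin-add compounds in DMSO; incubate 16 hr; add CellTiter-Fluor; after 1 hr at 37 C and 5% CO2, read fluorescence.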

[5] = molecular target: Nuclear receptor subfamily 1 group I member 2 (Rattus norvegicus) (UniProt Q9R1A7); experiment: Rat pregnane X receptor (rPXR) activation by small molecules, qHTS assay (AID 1346983); conditions: rPXR luciferase reporter cells, One-Glo luminescence, 24 h; active compounds read high; also: nearly all actives have a fitted effect of over 20% in size
How it was run: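 Luminescent readout (One-Glo luciferase, 30 min room temperature) followed 24 hr compound treatment at 37 C of rPXR cells plated 2,000 per well and preincubated 5hr; qHTS format with compounds delivered in DMSO.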

[6] = molecular target: Nuclear receptor subfamily 1 group I member 2 (Homo sapiens) (UniProt O75469); experiment: CYP3A4 induction through human pregnane X receptor (PXR) by small molecules, qHTS assay (AID 1346984); also: nearly all actives have a fitted effect of over 40% in size
How it was run: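 Steps: seed DPX-2 cells, 5 hr at 37C; pin-transfer compounds; 24 hr at 37C; add Luciferin-IPA (3uM final), 3 hr at 37C; add One-Glo, 30 min RT; read luminescence.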

[7] = molecular target: Nuclear receptor subfamily 1 group I member 2 (Homo sapiens) (UniProt O75469); experiment: Human pregnane X receptor (PXR) activation by small molecules, qHTS assay (AID 1346985); also: nearly all actives have a fitted effect of over 40% in size
How it was run: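 DPX-2 cells (HepG2 co-transfected with a PXR response element and a CYP3A4-promoter luciferase construct) were seeded at 2,000 per well, rested 5 hr at 37C, then exposed to DMSO-dissolved compounds for 24 hr. Activation was read as luciferase luminescence.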

[8] = molecular target: Cytochrome P450 2D6 (Homo sapiens) (UniProt P10635); experiment: Cytochrome P450 Family 2 Subfamily D Member 6 (CYP2D6) small molecule antagonists: luciferase reporter qHTS assay (AID 1671196); also: nearly all actives have a fitted effect of over 50% in size; also: potency is read from the fitted curve at half-maximal effect; as to activity change, negative = inhibition: series mostly up to about 120 µM
How it was run: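 P450-Glo format: CYP2D6 converts a proluciferin substrate to luciferin in an NADPH-driven reaction lasting 1 h at room temperature. Light output, proportional to CYP2D6 activity, reflects interference by test chemicals.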

[9] = molecular target: Cytochrome P450 2C19 (Homo sapiens) (UniProt P33261); experiment: Cytochrome P450 Family 2 Subfamily C Member 19 (CYP2C19) small molecule antagonists: luciferase reporter qHTS assay (AID 1671197); also: nearly all actives have a fitted effect of over 65% in size; also: potency is read from the fitted curve at half-maximal effect; as to activity change, negative = inhibition: series mostly up to about 120 µM
How it was run: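 Enzyme-substrate mix with proluciferin substrate (P450-Glo CYP2C19 system) preincubated with compounds 10 min at room temperature; NADPH regeneration solution added, 37C for 1 h; detection reagent stops reaction, luminescence read after 20 min. Ketoconazole positive control.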

[10] = molecular target: Cytochrome P450 2C9 (Homo sapiens) (UniProt P11712); experiment: Cytochrome P450 Family 2 Subfamily C Member 9 (CYP2C9) small molecule antagonists: luciferase reporter qHTS assay (AID 1671198); also: nearly all actives have a fitted effect of over 50% in size; also: potency is read from the fitted curve at half-maximal effect; as to activity change, negative = inhibition: series mostly up to about 120 µM
How it was run: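 Enzyme-substrate mix preincubated with compound 10 min at room temperature; reaction started with NADPH regeneration solution, 1 h 37C. Luminescent luciferin product read after 20 min detection reagent.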

[11] = molecular target: Voltage-gated inwardly rectifying potassium channel KCNH2 (Homo sapiens) (UniProt Q12809); experiment: Human Ether-a-go-go-Related Gene (hERG) channel small molecule antagonists: fluorescence cell-based qHTS assay (AID 1671200);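 also: hERG-expressing U2OS cells given a thallium stimulus after FluxOR II dye loading; series mostly up to about 77 µM; nearly all actives have a fitted effect of over 50% in size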
How it was run: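 Channel function was assessed by thallium flux. Cells seeded the previous day and kept at 37 C took up FluxOR II dye over 1 h in the dark at room temperature, then sat another 10 min before stimulation.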

[12] = molecular target: Cytochrome P450 3A4 (Homo sapiens) (UniProt P08684); experiment: Cytochrome P450 Family 3 Subfamily A Member 4 (CYP3A4) small molecule antagonists: luciferase reporter qHTS assay (AID 1671201); also: nearly all actives have a fitted effect of over 50% in size; also: potency is read from the fitted curve at half-maximal effect; as to activity change, negative = inhibition: series mostly up to about 120 µM
How it was run: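 Compounds in DMSO were pin-transferred onto CYP3A4 enzyme-substrate mix and held 10 min at room temperature. NADPH regenerating solution started the reaction for 1 h; luciferin detection reagent stopped it, and luminescence was read after 20 min.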

[13] = molecular target: Nuclear receptor subfamily 1 group I member 2 (Homo sapiens) (UniProt O75469); experiment: Human pregnane X receptor (PXR) small molecule agonists, qHTS assay (AID 1346982); also: nearly all actives have a fitted effect of over 35% in size; also: potency is read from the fitted curve at half-maximal effect
How it was run: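 Agonist mode qHTS: PXR-Luc HepG2 cells plated 5 hr before DMSO-dissolved compounds were pinned in, cultured 24 hr at 37 C, 5% CO2; ONE-Glo luminescence readout.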

[14] = Caspase-3/7 induction in CHO-K1 cells by small molecules, qHTS assay (AID 1346980); also: nearly all actives have a fitted effect of over 15% in size
How it was run: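 Luminescent Caspase-Glo 3/7 read (30min, room temperature) quantified apoptosis induction. Cells were wild-type CHO-K1, treated with compound for 17hr at 37 C and 5% CO2.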

[15] = molecular target: Cytochrome P450 1A2 (Homo sapiens) (UniProt P05177); experiment: Cytochrome P450 Family 1 Subfamily A Member 2 (CYP1A2) small molecule antagonists: luciferase reporter qHTS assay (AID 1671199); also: nearly all actives have a fitted effect of over 50% in size; also: potency is read from the fitted curve at half-maximal effect; as to activity change, negative = inhibition: series mostly up to about 120 µM
How it was run: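 Inhibition of CYP1A2 conversion of proluciferin to luciferin, detected by luminescence. Reaction run 1 h at room temperature with NADPH regeneration after brief compound preincubation.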
% is scaled to controls: 0 for no effect and ±100 for the full control effect.

Chain of Nuclear receptor subfamily 1 group I member 2 (Homo sapiens) (O75469 whole entry, looked up): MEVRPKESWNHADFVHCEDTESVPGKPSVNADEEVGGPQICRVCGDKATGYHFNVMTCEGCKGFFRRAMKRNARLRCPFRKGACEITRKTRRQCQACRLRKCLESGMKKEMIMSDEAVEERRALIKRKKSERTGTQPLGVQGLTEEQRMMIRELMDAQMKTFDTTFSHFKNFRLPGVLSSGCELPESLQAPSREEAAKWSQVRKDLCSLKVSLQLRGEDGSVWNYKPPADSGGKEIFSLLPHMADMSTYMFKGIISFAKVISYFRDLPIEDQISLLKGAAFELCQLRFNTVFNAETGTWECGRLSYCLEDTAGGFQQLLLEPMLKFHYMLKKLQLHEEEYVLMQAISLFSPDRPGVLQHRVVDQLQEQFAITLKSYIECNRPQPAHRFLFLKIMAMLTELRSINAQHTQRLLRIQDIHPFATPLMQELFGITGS
Chain of Cytochrome P450 3A4 (Homo sapiens) (P08684 whole entry, looked up): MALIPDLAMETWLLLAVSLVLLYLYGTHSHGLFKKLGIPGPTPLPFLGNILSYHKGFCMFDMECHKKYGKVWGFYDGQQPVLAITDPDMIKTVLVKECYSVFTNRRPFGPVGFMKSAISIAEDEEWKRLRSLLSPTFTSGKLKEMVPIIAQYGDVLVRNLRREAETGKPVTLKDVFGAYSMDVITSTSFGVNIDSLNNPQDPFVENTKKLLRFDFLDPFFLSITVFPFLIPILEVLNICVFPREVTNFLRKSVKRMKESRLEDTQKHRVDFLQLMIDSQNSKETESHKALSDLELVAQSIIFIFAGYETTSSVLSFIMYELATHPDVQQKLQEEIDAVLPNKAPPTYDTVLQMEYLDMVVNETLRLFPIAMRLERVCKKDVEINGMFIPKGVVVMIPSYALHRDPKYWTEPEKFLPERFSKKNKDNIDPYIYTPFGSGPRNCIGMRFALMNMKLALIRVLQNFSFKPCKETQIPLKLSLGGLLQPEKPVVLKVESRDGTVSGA
Chain of Cytochrome P450 2C9 (Homo sapiens) (P11712 whole entry, looked up): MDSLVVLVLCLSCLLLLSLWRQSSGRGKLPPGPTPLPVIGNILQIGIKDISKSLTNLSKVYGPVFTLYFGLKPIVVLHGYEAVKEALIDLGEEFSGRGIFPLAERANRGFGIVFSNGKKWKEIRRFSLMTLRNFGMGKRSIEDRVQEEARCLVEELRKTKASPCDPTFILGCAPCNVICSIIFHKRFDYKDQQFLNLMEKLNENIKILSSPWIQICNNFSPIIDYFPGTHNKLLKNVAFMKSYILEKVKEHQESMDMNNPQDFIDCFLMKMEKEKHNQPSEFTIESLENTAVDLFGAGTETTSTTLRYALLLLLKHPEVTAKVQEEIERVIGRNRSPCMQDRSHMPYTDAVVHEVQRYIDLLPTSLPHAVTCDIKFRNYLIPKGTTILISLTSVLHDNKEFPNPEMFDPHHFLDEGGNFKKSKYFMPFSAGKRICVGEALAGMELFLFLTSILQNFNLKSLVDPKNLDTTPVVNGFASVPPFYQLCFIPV
Chain of Voltage-gated inwardly rectifying potassium channel KCNH2 (Homo sapiens) (Q12809 whole entry, looked up): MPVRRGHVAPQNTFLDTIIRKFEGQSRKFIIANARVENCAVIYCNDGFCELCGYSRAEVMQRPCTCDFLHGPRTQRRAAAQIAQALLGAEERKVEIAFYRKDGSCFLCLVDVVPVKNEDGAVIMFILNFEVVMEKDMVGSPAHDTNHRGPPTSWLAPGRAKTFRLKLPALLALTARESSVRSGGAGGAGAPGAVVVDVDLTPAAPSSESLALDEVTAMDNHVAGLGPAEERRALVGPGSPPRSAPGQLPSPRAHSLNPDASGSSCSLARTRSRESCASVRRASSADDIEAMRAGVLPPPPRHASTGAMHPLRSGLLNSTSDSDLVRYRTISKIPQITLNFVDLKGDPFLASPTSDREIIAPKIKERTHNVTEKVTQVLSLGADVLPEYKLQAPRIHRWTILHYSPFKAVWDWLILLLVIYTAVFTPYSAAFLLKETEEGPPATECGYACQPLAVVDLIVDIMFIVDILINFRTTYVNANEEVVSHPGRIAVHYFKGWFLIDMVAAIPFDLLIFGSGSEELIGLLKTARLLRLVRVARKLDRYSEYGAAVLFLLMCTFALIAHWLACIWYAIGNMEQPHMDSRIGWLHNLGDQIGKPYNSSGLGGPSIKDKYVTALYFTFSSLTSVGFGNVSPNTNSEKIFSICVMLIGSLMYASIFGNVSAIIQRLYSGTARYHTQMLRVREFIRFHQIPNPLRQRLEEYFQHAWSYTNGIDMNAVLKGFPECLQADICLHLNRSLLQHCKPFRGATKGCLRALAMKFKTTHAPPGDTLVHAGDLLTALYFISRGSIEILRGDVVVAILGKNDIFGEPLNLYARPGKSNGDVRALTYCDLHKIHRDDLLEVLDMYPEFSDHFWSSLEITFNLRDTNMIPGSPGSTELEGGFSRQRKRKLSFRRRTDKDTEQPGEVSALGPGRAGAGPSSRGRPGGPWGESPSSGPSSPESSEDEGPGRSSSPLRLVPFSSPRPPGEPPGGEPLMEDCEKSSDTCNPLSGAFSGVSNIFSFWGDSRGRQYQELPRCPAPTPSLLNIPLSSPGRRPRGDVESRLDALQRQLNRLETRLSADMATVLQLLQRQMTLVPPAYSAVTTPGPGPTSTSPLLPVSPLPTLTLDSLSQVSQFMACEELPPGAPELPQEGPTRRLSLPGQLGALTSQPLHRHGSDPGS
Chain of Nuclear receptor subfamily 1 group I member 2 (Rattus norvegicus) (Q9R1A7 whole entry, looked up): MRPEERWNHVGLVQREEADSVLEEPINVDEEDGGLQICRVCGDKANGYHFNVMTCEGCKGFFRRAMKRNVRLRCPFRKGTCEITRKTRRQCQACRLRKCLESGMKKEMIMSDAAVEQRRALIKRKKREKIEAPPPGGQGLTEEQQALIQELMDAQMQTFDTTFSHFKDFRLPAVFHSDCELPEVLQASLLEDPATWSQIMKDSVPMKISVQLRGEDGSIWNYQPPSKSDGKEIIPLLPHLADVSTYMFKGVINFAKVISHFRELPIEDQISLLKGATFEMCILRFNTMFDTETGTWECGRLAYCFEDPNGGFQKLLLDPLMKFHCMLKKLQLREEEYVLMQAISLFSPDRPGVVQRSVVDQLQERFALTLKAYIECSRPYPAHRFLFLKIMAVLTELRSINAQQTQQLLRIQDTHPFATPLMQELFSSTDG
Chain of Cytochrome P450 1A2 (Homo sapiens) (P05177 whole entry, looked up): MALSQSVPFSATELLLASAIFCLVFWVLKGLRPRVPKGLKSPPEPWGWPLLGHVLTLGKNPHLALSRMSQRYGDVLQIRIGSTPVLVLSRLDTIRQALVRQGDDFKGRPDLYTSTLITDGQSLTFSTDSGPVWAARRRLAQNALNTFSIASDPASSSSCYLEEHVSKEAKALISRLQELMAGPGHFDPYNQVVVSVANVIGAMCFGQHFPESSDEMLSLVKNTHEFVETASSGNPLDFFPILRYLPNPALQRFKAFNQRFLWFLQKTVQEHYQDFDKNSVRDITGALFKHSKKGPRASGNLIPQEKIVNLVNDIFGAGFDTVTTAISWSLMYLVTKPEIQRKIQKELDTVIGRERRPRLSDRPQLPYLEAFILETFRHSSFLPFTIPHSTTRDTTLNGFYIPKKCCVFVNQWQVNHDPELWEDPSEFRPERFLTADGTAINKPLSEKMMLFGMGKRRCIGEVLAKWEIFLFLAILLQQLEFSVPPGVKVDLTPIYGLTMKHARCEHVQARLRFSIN
Chain of Cytochrome P450 2D6 (Homo sapiens) (P10635 whole entry, looked up): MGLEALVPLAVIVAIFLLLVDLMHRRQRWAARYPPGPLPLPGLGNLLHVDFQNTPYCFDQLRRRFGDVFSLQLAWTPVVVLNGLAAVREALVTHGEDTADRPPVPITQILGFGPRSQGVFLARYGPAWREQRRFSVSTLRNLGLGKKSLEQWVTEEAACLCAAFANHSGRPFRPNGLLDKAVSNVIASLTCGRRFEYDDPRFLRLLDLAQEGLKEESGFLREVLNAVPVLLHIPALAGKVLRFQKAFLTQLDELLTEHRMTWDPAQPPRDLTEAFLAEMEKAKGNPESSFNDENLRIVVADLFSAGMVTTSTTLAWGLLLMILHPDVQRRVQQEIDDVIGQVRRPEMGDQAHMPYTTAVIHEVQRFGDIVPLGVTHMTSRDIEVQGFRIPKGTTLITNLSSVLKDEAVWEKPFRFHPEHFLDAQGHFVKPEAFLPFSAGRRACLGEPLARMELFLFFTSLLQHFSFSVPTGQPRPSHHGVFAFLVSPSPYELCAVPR
Chain of Cytochrome P450 2C19 (Homo sapiens) (P33261 whole entry, looked up): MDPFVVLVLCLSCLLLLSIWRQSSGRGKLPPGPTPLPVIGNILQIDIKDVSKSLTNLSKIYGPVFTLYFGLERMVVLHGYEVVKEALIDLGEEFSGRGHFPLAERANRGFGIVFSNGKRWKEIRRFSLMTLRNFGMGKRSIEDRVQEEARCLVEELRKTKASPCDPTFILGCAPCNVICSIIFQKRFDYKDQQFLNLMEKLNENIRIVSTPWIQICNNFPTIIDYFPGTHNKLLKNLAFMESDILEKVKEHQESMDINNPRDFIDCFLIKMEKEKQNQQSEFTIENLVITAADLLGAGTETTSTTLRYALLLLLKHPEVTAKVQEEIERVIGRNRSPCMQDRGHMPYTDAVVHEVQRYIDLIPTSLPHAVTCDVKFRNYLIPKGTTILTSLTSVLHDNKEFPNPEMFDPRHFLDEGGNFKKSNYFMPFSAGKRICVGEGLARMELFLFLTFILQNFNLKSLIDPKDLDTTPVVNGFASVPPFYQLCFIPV

CC(=O)NCCCCCC(=O)O
inactive: Potency [1] | Potency [2] | Potency [3] | Potency [4] | max activation [5] 0.55% | Potency [6] | Potency [7] | Potency [8] | Potency [9] | Potency [10] | Potency [11] | Potency [12]

CC(CN)CC(C)(C)CCN (stereo not given)
inactive: Potency [1] | Potency [2] | Potency [4] | Potency [13] | Potency [11]
active: Potency [8] 11.5 µM | Potency [9] 36.5 µM | Potency [12] 5.16 µM

C[Si](C)(C)C
inactive: Potency [1] | Potency [2] | Potency [3] | Potency [4] | Potency [8] | Potency [9] | Potency [10] | Potency [11] | Potency [12]

C=COCCOCCOCCOC=C
active: Potency [9] 79.6 µM | Potency [15] 35.6 µM
inactive: Potency [1] | Potency [3] | outcome [14] | Potency [4] | Potency [13] | Potency [8] | Potency [10] | Potency [11] | Potency [12]

CCCCCCCC/C=C\CCCCCCCC(=O)OCCCC
inactive: activity change, negative = cytotoxicity [1] 1.78% [at 19 µM] | caspase activation [2] 0.919% [at 19 µM] | activity change, negative = cytotoxicity [3] 3.24% [at 19 µM] | activity change, negative = cytotoxicity [4] 2.37% [at 19 µM] | activity change, negative = inhibition [8] -8.07% [at 23.6 µM] | activity change, negative = inhibition [9] -24.4% [at 23.6 µM] | activity change, negative = inhibition [11] -0.621% [at 15.8 µM] | activity change, negative = inhibition [12] -4.05% [at 23.6 µM]

O=C(OCC1(COC(=O)c2cccnc2)CCCC(COC(=O)c2cccnc2)(COC(=O)c2cccnc2)C1O)c1cccnc1
active: Potency [9] 38.9 µM | Potency [10] 12.3 µM
inactive: Potency [1] | Potency [2] | Potency [3] | Potency [4] | Potency [13] | Potency [15] | Potency [11]

CC(CO)c1ccccc1 (stereo not given)
inactive: Potency [1] | Potency [3] | outcome [14] | Potency [4] | Potency [13] | Potency [8] | Potency [9] | Potency [10] | Potency [11] | Potency [12]

O=C1CC(c2ccc(Cl)cc2)CC(=O)N1
active: Potency [15] 27.5 µM
inactive: Potency [1] | outcome [14] | Potency [13] | Potency [8] | Potency [9] | Potency [10] | Potency [11] | Potency [12]

CC1(C)S[C@@H]2[C@H](N=CN3CCCCCC3)C(=O)N2[C@H]1C(=O)O
inactive: Potency [2] | Potency [3] | outcome [14] | Potency [4] | Potency [13] | max activation [5] -0.392% | Potency [6] | Potency [7] | Potency [9] | Potency [10] | Potency [15] | Potency [11] | Potency [12]

Nc1ncnc(Nc2ccccc2)n1
inactive: Potency [2] | Potency [3] | outcome [14] | Potency [4] | Potency [13] | max activation [5] 2.76% | Potency [6] | Potency [7] | Potency [9] | Potency [10] | Potency [11] | Potency [12]

O=C(c1ccc(O)cc1)c1ccc(O)c(O)c1O
inactive: Potency [2] | outcome [14] | Potency [10] | Potency [11]
active: Potency [3] 61.4 µM | Potency [4] 54.7 µM | Potency [13] 13.7 µM | Potency [8] 40.1 µM | Potency [9] 40.1 µM
